Source: PubChem
GRIN3A LBD mod – NR3A (human) ligand-binding domain modulation. NR3A LBD differential scanning fluorimetry, Tm shift; 0% = protein alone, 100% = glycine-bound protein. Tm shift relative to glycine control, % at 25 µM. 340,000 compounds, 2.5% hits. AID 1259313;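 active means melting temperature shift of at least 10% of the positive control shift, at one fixed dose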
pCIP destab – lowers stability of the mouse p/CIP coactivator protein; decrease of EGFP signal, % at 10 µM; F442A p/CIP-EGFP cells, EGFP fluorescence, 16 h; AID 1984; 290,000 compounds, 0.01% hits; Q05BA5;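 active means EGFP signal decrease of at least 30% at 10 µM or well 3 SD below plate mean, unless failing retest; inactive means the rest, including hits failing retest or dose response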
Target sequence (Q05BA5 1-1403): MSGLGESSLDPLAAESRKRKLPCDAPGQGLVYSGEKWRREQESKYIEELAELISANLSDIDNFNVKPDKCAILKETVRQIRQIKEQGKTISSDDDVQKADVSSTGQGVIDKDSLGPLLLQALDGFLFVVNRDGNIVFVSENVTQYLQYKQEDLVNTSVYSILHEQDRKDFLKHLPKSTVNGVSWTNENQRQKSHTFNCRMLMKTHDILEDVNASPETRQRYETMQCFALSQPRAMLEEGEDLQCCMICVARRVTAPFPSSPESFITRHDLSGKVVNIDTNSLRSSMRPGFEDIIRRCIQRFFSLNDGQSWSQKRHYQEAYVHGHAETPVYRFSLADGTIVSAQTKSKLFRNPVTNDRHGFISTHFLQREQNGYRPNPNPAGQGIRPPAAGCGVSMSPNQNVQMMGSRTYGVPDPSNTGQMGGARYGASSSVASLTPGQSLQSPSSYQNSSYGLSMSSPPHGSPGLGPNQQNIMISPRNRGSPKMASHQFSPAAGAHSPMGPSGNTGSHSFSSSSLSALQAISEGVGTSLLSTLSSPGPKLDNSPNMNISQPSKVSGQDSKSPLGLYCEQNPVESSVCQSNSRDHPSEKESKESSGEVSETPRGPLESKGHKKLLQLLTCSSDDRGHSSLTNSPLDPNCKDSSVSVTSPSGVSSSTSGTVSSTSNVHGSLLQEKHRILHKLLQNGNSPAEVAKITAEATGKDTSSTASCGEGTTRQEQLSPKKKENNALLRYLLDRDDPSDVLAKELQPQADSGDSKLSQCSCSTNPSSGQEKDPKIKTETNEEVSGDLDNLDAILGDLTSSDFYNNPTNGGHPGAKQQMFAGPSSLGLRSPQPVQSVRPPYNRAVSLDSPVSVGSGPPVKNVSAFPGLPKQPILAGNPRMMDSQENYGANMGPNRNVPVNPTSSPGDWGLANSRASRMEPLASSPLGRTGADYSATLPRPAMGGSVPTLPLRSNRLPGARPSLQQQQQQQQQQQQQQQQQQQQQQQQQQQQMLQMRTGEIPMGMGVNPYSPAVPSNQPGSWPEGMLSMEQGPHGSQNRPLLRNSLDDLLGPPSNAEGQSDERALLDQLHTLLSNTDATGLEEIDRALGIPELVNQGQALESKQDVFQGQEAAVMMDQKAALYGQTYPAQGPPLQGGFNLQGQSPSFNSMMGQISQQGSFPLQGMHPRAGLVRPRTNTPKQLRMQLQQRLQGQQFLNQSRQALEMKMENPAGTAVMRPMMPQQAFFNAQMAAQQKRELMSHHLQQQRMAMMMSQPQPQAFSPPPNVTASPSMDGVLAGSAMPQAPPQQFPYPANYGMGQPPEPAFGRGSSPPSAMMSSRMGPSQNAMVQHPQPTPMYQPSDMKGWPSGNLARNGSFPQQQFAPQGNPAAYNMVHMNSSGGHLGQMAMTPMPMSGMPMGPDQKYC
MPTP inh – blocks calcium-induced mitochondrial swelling; 360,000 compounds, 1.4% hits; isolated mouse mitochondria, Ca2+ swelling absorbance, 30 min; inhibition, % at 10 µM; AID 602449;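 active means inhibition of 50% or more, scaled per plate between neutral and stimulator controls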;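 further: 0% = DMSO wells given calcium and 100% = 1 mM EGTA wells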
FAS TE block – inhibitors of human fatty acid synthase thioesterase domain. P49327. recombinant FAS-TE, OMFH fluorogenic substrate, fluorescence endpoint. inhibition, % at 15 µM. 360,000 compounds, 0.67% hits;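 active means compounds whose normalised, plate-corrected inhibition of enzyme fluorescence in the single-dose primary screen is 50% or more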;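 further: 0% = DMSO with enzyme and 100% = substrate without enzyme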
beta cell repl – MIN6 beta-cell proliferation induction. MIN6 cells proliferation, ATPlite luminescence, 48 h; cells starved in 0.2% serum; 100% = growth in 10% serum. proliferation, % at 10 µM. 330,000 compounds, 0.29% hits. AID 2380;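 active means compounds whose signal lies at least 3.5 SD above the mean of all wells on their plate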;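 further: 0% = DMSO-treated cells in low-serum medium and 100% = 10% serum control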
MPTP counter – membrane potential counter-screen of mitochondrial pore inhibitors | shares compounds with MPTP inh | isolated mitochondria, Rhodamine 123 fluorescence | inhibition, % at 10 µM | 5,000 compounds, 78% hits; in the data active means inhibition above about 22%;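 further: 0% = DMSO vehicle and 100% = positive control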
MPTP abs DR – dose response confirmation of mitochondrial permeability transition pore inhibitors; AID 651561; IC50, µM; 780 compounds, 58% hits; isolated mitochondria swelling, absorbance; shares compounds with MPTP inh; in the data active means IC50 below about 20 µM
MPTP cs DR – counter-screen for mitochondrial permeability transition pore inhibitors, dose response; shares compounds with MPTP inh; isolated mitochondria counterscreen, fluorescence read-out; IC50, µM; 780 compounds, 49% hits; in the data active means IC50 below about 80 µM
The depositor's hits bear a star; i = inactive; / = no result shown. Sampled rows, rich in hits. Any-hit rate of the full collection: about 4.1%.

SMILES	GRIN3A LBD mod	pCIP destab	MPTP inh	FAS TE block	beta cell repl	MPTP counter	others
CCOC(=O)c1[nH]c(CSc2nnnn2-c2ccccc2C)c(C(=O)OCC)c1C	-2	-2	2	8	-2	/
CCCCN1/C(=C/c2ccc3ccccc3[n+]2CC)Sc2ccccc21	1	-428	94*	-34	-5	104*
O=C(C(=O)c1ccc(O)cc1)c1ccccc1	7	3	1	-3	3	/
Cc1cc(C)cc(CC(=O)N2CCC2(C)C(=O)NS(=O)(=O)c2ccc(C(C)(C)C)cc2)c1 (stereo not given)	/	/	0	-9	/	/
CC(=O)c1c(C)[nH]c(C(=O)CSc2ncnc3sc(-c4ccccc4)cc23)c1C	-2	-7	96*	-8	-6	39*
COCCCn1c(SC(C)C(=O)NC2CC2)nc2ccccc2c1=O (stereo not given)	1	/	1	-16	-3	/
CCN1C(=O)[C@H]2[C@@H](c3ccc(C)cc3)N3C(=O)N(c4ccc(C(F)(F)F)cc4)C(=O)[C@@]3(CC(C)C)[C@H]2C1=O	-9	-1	94*	41	0	98*
CC(=O)N[C@H]1[C@H]([C@H](O)[C@H](O)CO)O[C@](O)(C(=O)O)C[C@@H]1O	-4	/	0	-4	/	/
O=C(Nc1cccc(C(=O)NC2CC2)c1)c1ccc(Cl)c(S(=O)(=O)N2CCOCC2)c1	0	/	0	-5	-1	/
Nc1ncnc(N)c1NC(=O)c1ccc(OCc2ccccc2)cc1	/	/	-1	-8	/	/
CN(c1ccccc1)c1ncnc2c1ncn2C	4	/	-1	-9	/	/
CC(C)Sc1cc(N2CCOCC2)nc(-c2ccccc2)n1	1	4	50*	36	-3	-9	MPTP abs DR=>100;MPTP cs DR=77*
O=[N+]([O-])c1ccc(C[n+]2cccc3c4ccccc4ccc32)cc1	-1	4	-1	2	3	/
COc1ccc(NC(=O)Nc2ccc(C)cc2OC(F)F)cc1OC	-4	-9	52*	1	0	36*
O=C1C(=O)N(CCCN2CCOCC2)C(c2cccs2)/C1=C(/O)c1ccc2c(c1)OCO2 (stereo not given)	/	3	/	/	-1	/
CCCOc1cccc(C(=O)NC(=S)Nc2ccc(N3CCN(C)CC3)cc2)c1	-1	11	76*	6	-6	-8	MPTP abs DR=7.1*;MPTP cs DR=39*
COc1cc(C2CC(=O)Nc3cc(C)c(C)cc32)cc(OC)c1OC (stereo not given)	-5	-12	1	-9	0	/
COc1cc2c(cc1OC)/C(=C/C(=O)OCc1ccccc1)OC2	/	/	-1	/	/	/
COc1ccc(C)cc1NC(=O)NNS(=O)(=O)c1ccc(NC(C)=O)cc1	2	8	0	-7	-1	/
N#CCC(=O)N/N=C/c1c2ccccc2cc2ccccc12	-1	-5	2	-7	5	/
Cc1nc(N)sc1-c1csc(Nc2cccc(O)c2)n1	0	-2	-2	-4	-3	/
Nc1cccc(-c2c[nH]c3ncc(-c4cccnc4)cc23)c1	-3	/	-2	-5	/	/
O=C(COc1ccccc1)NCC(=O)Nc1ccncc1	2	/	0	-6	1	/
O=C(Oc1c(Br)cc([N+](=O)[O-])cc1Br)c1cccnc1	-2	0	72*	-1	-2	96*
Cc1ccc(-c2nnc(SCC(=O)N(C)C)nc2-c2ccc(C)cc2)cc1	1	1	73*	11	0	-1	MPTP abs DR=17*;MPTP cs DR=>80
Cn1nc(C(F)(F)F)c(CNC(=O)C(C)(C)CCl)c1N1CCOCC1	0	-5	-2	-6	-2	/
COC(=O)c1c(NC(=O)c2ccc(OC(C)C)cc2)sc2c1CC(C)(C)NC2(C)C	3	-1	87*	9	-6	2	MPTP abs DR=>100;MPTP cs DR=56*
CCOc1ccccc1NC(=O)C(OC(=O)c1ccc(O)cc1)c1ccccc1 (stereo not given)	26*	-6	89*	24	-7	86*
COc1ccc(C(OCC(O)CNC(C)c2ccccc2)c2ccc(OC)cc2)cc1 (stereo not given)	-1	6	97*	0	-4	-7	MPTP abs DR=7.5*;MPTP cs DR=>80
